Experimental data published in PubChem BioAssay (Tox21).
Where “and” joins values, the source holds several entries; their conditions need not be identical. Identical values can stand only once. Inconclusive results are not listed. Entries that show only a call come without a potency. Some structures have more than one record in an assay (separate samples or runs), and their calls can disagree. Calls of active or inactive are those of the source. Unless noted, calls come from the whole dose curve; as a rule, active = well fitted curve in the direction sought with a large enough effect in the repeat runs; inconclusive = weak or mixed curves; inactive = no such curve, though single readings can be large; an effect the other way counts as inactive or inconclusive.

How the values were obtained:
[1] = qHTS assay for small molecule agonists of the p53 signaling pathway (AID 651631; calls by dose curve; note: nearly all actives have a fitted effect of over 15% in size; note: potency is the fitted concentration of half-maximal effect)
Method in brief: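 We treat p53RE-bla HCT-116 cells with compounds for 16 h at 37 °C, add LiveBLAzer B/G FRET substrate for 2 h at room temperature, and measure fluorescence intensity.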

[2] = qHTS assay for small molecules that induce genotoxicity in human embryonic kidney cells expressing luciferase-tagged ATAD5 (AID 651632); note: nearly all actives have a fitted effect of over 15% in size
Method in brief: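 Luminescent reporter readout, HEK293T ATAD5-luc line: 16 hr drug exposure (37C, 5% CO2) followed by Amplite, 30 min RT.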

[3] = qHTS assay for small molecule agonists of the p53 signaling pathway - cell viability (AID 651633; calls by dose curve;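 note: p53RE-bla HCT reporter cells with a stable beta-lactamase p53 reporter; series mostly up to about 83 µM; nearly all actives have a fitted effect of over 30% in size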)
Method in brief: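 p53RE-bla cells were treated with compound for 16 hours at 37 C. Cytotoxicity was then measured as CellTiter-Glo luminescence after 30 min at room temperature.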

[4] = qHTS assay for small molecules that induce genotoxicity in human embryonic kidney cells expressing luciferase-tagged ATAD5 - cell viability (AID 651634; calls by dose curve; note: nearly all actives have a fitted effect of over 25% in size)
Method in brief: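 Viability read: CellTiter-Fluor fluorescence, 30 min at 37C. Cells: HEK293T, luciferase-tagged ATAD5. Exposure: 15.5 hr, 37C, 5% CO2, compound or DMSO vehicle.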

[5] = qHTS assay for small molecule disruptors of the mitochondrial membrane potential - cell viability (AID 720634; calls by dose curve;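 note: human HepG2 liver cancer cells; series mostly up to about 83 µM; nearly all actives have a fitted effect of over 20% in size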)
Method in brief: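 HepG2, 1 hr compound, 37 C. ATP luminescence via CellTiter-Glo, 30 min RT, same well as m-MPI.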

[6] = qHTS assay for small molecule disruptors of the mitochondrial membrane potential (AID 720635); note: potency is the fitted concentration of half-maximal effect
Method in brief: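 HepG2 cells exposed to compound 1 hr at 37C, then Mito-MPS dye 30 min. Ratio read of aggregate (540/590 nm) versus monomer (490/535 nm) fluorescence.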

[7] = qHTS assay to test for compound auto fluorescence at 590 nm (red) in HepG2 cells (AID 720674)
Method in brief: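 Seeding: 2,000 HepG2 cells/well, MEM/10% FBS, overnight 37 C. Dosing: compound vs DMSO. Incubation: 1 hr, 37 C, 5% CO2. Read: fluorescence 540 ex/590 em, Rose Bengal sodium as red reference.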

[8] = qHTS assay to test for compound auto fluorescence at 460 nm (blue) in HEK293 cells (AID 720678)
Method in brief: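 Auto fluorescence in the blue band was quantified as triamterene equivalency. HEK293 cells were seeded at 2,000/well, dosed after a 4-5 hr attachment, and kept overnight at 37C before the 405/460 nm reading.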

[9] = qHTS assay to test for compound auto fluorescence at 590 nm (red) in HEK293 cells (AID 720679)
Method in brief: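 Autofluorescence equivalency to Rose Bengal sodium, 540/590nm, in HEK293 cells exposed overnight to 23 nL compound per well.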

[10] = qHTS assay to test for compound auto fluorescence at 535 nm (green) in HEK293 cells (AID 720680)
[11] = qHTS assay to test for compound auto fluorescence at 460 nm (blue) in HEK293 cell free culture (AID 720681)
Method in brief: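 Compounds were added to cell-free DMEM with 10% FBS and fluorescence read directly. The blue channel used 405 nm excitation and 460 nm emission, with triamterene as the reference fluorophore.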

[12] = qHTS assay to test for compound auto fluorescence at 535 nm (green) in HEK293 cell free culture (AID 720682)
Method in brief: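 Green-channel intensity (Ex/Em 485/535 nm) was recorded from compound-treated wells containing only DMEM with 10% FBS. Fluorescein provided the equivalency standard.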

[13] = qHTS assay to test for compound auto fluorescence at 590 nm (red) in HEK293 cell free culture (AID 720683)
Method in brief: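 Cell-free wells of DMEM with 10% FBS received compound, and intrinsic fluorescence was read at excitation/emission 540/590 nm. Values expressed as equivalence to Rose Bengal sodium.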

[14] = qHTS assay to test for compound auto fluorescence at 590 nm (red) in HepG2 cell free culture (AID 720684)
Method in brief: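 Compound was pinned into wells holding MEM with 10% FBS and no cells, and red fluorescence was read at Ex/Em 540/590 nm. Signal is expressed as auto fluorescence equivalency relative to Rose Bengal sodium.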

[15] = qHTS assay to test for compound auto fluorescence at 460 nm (blue) in HepG2 cell free culture (AID 720685)
Method in brief: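 Compound (23 nL) or DMSO pinned into cell-free MEM with 10% FBS; blue fluorescence read at 405/460 nm excitation/emission, expressed as auto-fluorescence equivalency to triamterene.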

[16] = qHTS assay to test for compound auto fluorescence at 535 nm (green) in HepG2 cell free culture (AID 720686)
[17] = qHTS assay to test for compound auto fluorescence at 460 nm (blue) in HepG2 cells (AID 720687)
Method in brief: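 HepG2 cells in MEM with 10% FBS, attached overnight at 37 C, were exposed to compound or DMSO for 1 hr at 37 C, 5% CO2. Blue fluorescence was read at 405/460 nm, with triamterene as reference fluorophore.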

[18] = target: Glucocorticoid receptor (Homo sapiens) (UniProt P04150); assay: qHTS assay to identify small molecule agonists of the glucocorticoid receptor (GR) signaling pathway (AID 720691; active = well fitted activation curve with a large enough effect in the signal ratio in the repeat runs, not every such curve was filed as active; the % refers to the signal ratio)
Method in brief: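 qHTS in GR-bla HeLa cells: 4 h settling at 37 C/5% CO2, 18 h compound incubation at 37 C, 2 h LiveBLAzer B/G FRET substrate at room temperature, fluorescence intensity measured.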

[19] = qHTS assay to test for compound auto fluorescence at 535 nm (green) in HepG2 cells (AID 720675)
[20] = target: Glucocorticoid receptor (Homo sapiens) (UniProt P04150); assay: qHTS assay to identify small molecule antagonists of the glucocorticoid receptor (GR) signaling pathway (AID 720692; active = well fitted inhibition curve with a large enough effect in the signal ratio in the repeat runs, not every such curve was filed as active; the % refers to the signal ratio)
Method in brief: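 Inhibition of glucocorticoid signalling is measured in HeLa cells with a GRE-controlled beta-lactamase reporter; cells are co-treated with compound and 5 nM dexamethasone (final) for 18 h before FRET substrate readout.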

Glucocorticoid receptor (Homo sapiens), sequence (P04150 whole entry, looked up): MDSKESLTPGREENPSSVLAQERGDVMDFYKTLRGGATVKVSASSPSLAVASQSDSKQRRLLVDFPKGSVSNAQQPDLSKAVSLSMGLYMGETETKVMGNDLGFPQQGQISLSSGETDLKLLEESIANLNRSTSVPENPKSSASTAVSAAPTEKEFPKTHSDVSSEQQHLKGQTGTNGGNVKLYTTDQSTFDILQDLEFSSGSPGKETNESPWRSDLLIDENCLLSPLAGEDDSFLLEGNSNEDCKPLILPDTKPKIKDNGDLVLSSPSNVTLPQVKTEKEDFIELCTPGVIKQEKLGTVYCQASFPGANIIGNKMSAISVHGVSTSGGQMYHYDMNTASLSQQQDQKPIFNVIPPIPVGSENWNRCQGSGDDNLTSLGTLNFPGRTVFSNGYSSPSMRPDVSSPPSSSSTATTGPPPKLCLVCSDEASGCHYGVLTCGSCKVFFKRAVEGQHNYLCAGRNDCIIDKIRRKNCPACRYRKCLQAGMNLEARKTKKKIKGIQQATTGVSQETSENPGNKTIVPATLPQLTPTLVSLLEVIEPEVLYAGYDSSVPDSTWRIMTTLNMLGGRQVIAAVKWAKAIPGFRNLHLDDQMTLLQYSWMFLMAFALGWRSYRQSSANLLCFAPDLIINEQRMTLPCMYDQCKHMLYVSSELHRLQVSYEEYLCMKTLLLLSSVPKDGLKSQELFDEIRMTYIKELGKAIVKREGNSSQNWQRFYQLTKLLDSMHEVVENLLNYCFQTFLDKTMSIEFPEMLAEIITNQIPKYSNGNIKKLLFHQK

SMILES | Potency [1] | Potency [2] | Potency [3] | Potency [4] | Potency [5] | Potency [6] | outcome [7] | outcome [8] | outcome [9] | outcome [10] | outcome [11] | outcome [12] | outcome [13] | outcome [14] | outcome [15] | outcome [16] | outcome [17] | outcome [18] | outcome [19] | Potency [20]
O=[N+]([O-])c1cc([As](=O)(O)O)ccc1O | inactive | inactive | inactive | inactive | inactive | inactive | inactive | inactive | inactive | inactive | inactive | inactive | inactive | inactive | inactive | inactive | inactive | inactive |  | 
Cc1cc(Cl)ccc1OC(C)C(=O)O (stereo not given) | inactive | inactive | inactive | inactive | inactive | inactive | inactive | inactive | inactive | inactive | inactive |  | inactive | inactive | inactive | inactive | inactive |  | inactive | 
N#Cc1ccccn1 | inactive | inactive | inactive | inactive | inactive | inactive | inactive | inactive | inactive | inactive | inactive |  | inactive | inactive | inactive | inactive | inactive |  | inactive | 
O=C(O)C1C(C(=O)O)C2(Cl)C(Cl)=C(Cl)C1(Cl)C2(Cl)Cl (stereo not given) | inactive | inactive | inactive | inactive | inactive | inactive | inactive | inactive | inactive | inactive | inactive |  | inactive | inactive | inactive | inactive | inactive | inactive | inactive | inactive
COP(=S)(OC)SCN1C(=O)c2ccccc2C1=O | inactive | inactive | inactive | inactive | inactive | inactive | inactive | inactive | inactive | inactive | inactive |  | inactive | inactive | inactive | inactive | inactive | inactive | inactive | 
COC(C)(C)CCCC(C)C/C=C/C(C)=C/C(=O)OC(C)C (stereo not given) | inactive | inactive | inactive | inactive | inactive | inactive and 21.3 µM (active) | inactive | inactive | inactive | inactive | inactive | inactive | inactive | inactive | inactive | inactive | inactive |  |  | 
Cc1ccc(N)cc1 | inactive | inactive | inactive | inactive | inactive | inactive | inactive | inactive | inactive | inactive | inactive |  | inactive | inactive | inactive | inactive | inactive |  | inactive | 
CNCC(O)c1ccc(O)cc1 (stereo not given) | inactive | inactive | inactive | inactive | inactive | inactive | inactive | inactive | inactive | inactive | inactive |  | inactive | inactive | inactive | inactive | inactive | inactive |  | 
CNC(=O)Oc1cccc2ccccc12 | inactive | inactive | inactive | inactive | inactive | 13.3 µM (active) | inactive | inactive | inactive | inactive | inactive | inactive | inactive | inactive | inactive | inactive | inactive |  | inactive | 
O=C/C=C/c1ccccc1 | inactive | inactive | inactive | inactive | inactive | inactive | inactive | inactive | inactive | inactive | inactive | inactive | inactive | inactive | inactive | inactive | inactive | inactive | inactive | 
O=C(O)CCCc1ccc(N(CCCl)CCCl)cc1 | 23.7 µM (active) and 61.4 µM (active) and 34.4 µM (active) | inactive | inactive | inactive | inactive | inactive | inactive | inactive | inactive | inactive | inactive | inactive | inactive | inactive | inactive | inactive | inactive |  |  | 
Cc1cccc(C)c1N | inactive | inactive | inactive | inactive | inactive | inactive | inactive | inactive | inactive | inactive | inactive | inactive | inactive | inactive | inactive | inactive | inactive | inactive | inactive | 
Cc1ccccc1N | inactive | inactive | inactive | inactive | inactive | inactive | inactive | inactive | inactive | inactive | inactive | inactive | inactive | inactive | inactive | inactive | inactive |  | inactive | 
CN(C)C(=O)C(c1ccccc1)c1ccccc1 | inactive | inactive | inactive | inactive | inactive | inactive | inactive | inactive | inactive | inactive | inactive | inactive | inactive | inactive | inactive | inactive | inactive |  |  | 
Cc1cccc(N)c1C | inactive | inactive | inactive | inactive | inactive |  | inactive | inactive | inactive | inactive | inactive |  | inactive | inactive | inactive | inactive | inactive | inactive | inactive | 
CSc1nnc(C(C)(C)C)c(=O)n1N | inactive | inactive | inactive | inactive | inactive | inactive | inactive | inactive | inactive | inactive | inactive |  | inactive | inactive | inactive | inactive | inactive | inactive |  | inactive
CC(C)(C)C(=O)CCl | inactive | inactive | inactive | inactive | inactive | inactive |  | inactive | inactive | inactive | inactive | inactive | inactive | inactive | inactive | inactive | inactive | inactive |  | 
